This is part of a sample that, as a whole, favours compounds with a hit. Of some 83,000 tested, about 20% had one in any assay.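 Percent growth is the endpoint: 0 to 100 indicates growth inhibition (40 means 60% inhibition), 0 means no net growth, and negative values indicate cell death.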 The source made the active and inactive calls. How the source made its calls: active means growth percent below 10; inactive means the rest.
These compounds were tested on KM12 colon (assay: NCI-60 one-dose screen, 48 h (100 = growth as untreated, 0 = no growth, -100 = all killed)). Conditions: 10 µM.

Row | SMILES | growth
1 | NS(=O)(=O)Oc1ccc(NC(=O)C2CCCCCC2)cc1 | 101% (inactive)
2 | O=C(CCl)Nc1ccc(Cc2ccc(NC(=O)CCl)cc2)cc1 | 0.445% (active)
3 | COc1ccc2c(c1)C(=O)/C(=C/c1ccc([N+](=O)[O-])o1)O2 | -80.3% (active)
4 | S=C(SSC(=S)N(c1ccccc1)c1ccccc1)N(c1ccccc1)c1ccccc1 | 98.1% (inactive)
5 | c1ccc(CSc2ncccc2-c2nnc(SCCN3CCOCC3)o2)cc1 | 107% (inactive)
6 | CN(C)c1ncnc2c1nnn2C1OC(CO)C(O)C1O (stereo not given) | 13.7% (inactive)
7 | COc1cc(/C=C/c2cc(/C=C/c3ccc(O)c(OC)c3)nc(N)n2)ccc1O | -29.3% (active)
8 | O=C(/C=C/c1cccc(B(O)O)c1)c1cccc(B(O)O)c1 | -64.4% (active)
9 | CN(C)CCC1(c2ccccc2)CCN(C)C1=O (stereo not given) | 103% (inactive)
10 | COc1ccc(/C=C/c2nnc(/C=C/c3ccc(OC)c(OC)c3)o2)cc1OC | 33.7% (inactive)
11 | CN(C)CCOc1ccc(-c2nc3sccn3c2-c2ccnc(S(C)(=O)=O)n2)cc1 | 113% (inactive)
12 | COc1ccc(CCN2CCC(Nc3nc4ccccc4n3Cc3ccc(F)cc3)CC2)cc1 | 17.7% (inactive)
13 | O=C(CN(C1CCCCC1)C1CCCCC1)Nc1ccc(S(=O)(=O)c2ccc(NC(=O)CN(C3CCCCC3)C3CCCCC3)cc2)cc1 | -28.6% (active)
14 | COc1ccc2nc(-c3ccc(Cl)cc3)cc(-c3nnc(SC/C(=N\O)c4ccccc4)n3-c3ccccc3)c2c1 | 69.2% (inactive)
15 | Cc1cc(CSc2ccccc2C(=O)N2CC=C(c3ccccc3)CC2)on1 | 97.2% (inactive)
16 | CCOC(=O)c1cc(C(=O)c2cc(OC)c(OC)c(OC)c2)n2nc(C)ccc12 | 28% (inactive)
17 | O=C(O)c1ccc(-n2cc(CNc3ccc(Cl)cc3)c(-c3ccccc3)n2)cc1 | 87.8% (inactive)
18 | CNC(=O)c1cc(Oc2ccc3c(c2)sc2nc(-c4ccc(N)cc4)cn23)ccn1 | 20.7% (inactive)
19 | CNC(=O)c1cn(C2CC2)c2cc(N3CCN(C(=O)c4cc(OC)c(OC)c(OC)c4)CC3)c(F)cc2c1=O | 102% (inactive)
20 | CN1CCN(C2=Nc3ccccc3Oc3ccc(Cl)cc32)CC1 | 102% (inactive)
21 | COc1ccc(Cc2cnc(N)nc2N)cc1OC | 110% (inactive)
22 | COc1ccc(C(c2ccc(OCCN(C)C)cc2)c2cc3ccccc3c3ccccc23)cc1 (stereo not given) | 19.3% (inactive)
23 | CC(=O)O[C@@]12CO[C@@H]1C[C@H](O)[C@@]1(C)C(=O)[C@H](O)C3=C(C)[C@@H](OC(=O)[C@H](O)[C@@H](NC(=O)OC(C)(C)C)c4ccccc4)C[C@@](O)([C@@H](OC(=O)c4ccccc4)C12)C3(C)C (stereo not given in full) | 29.6% (inactive)
24 | CS(=O)(=O)c1nccc(-c2c(-c3cccc(OCCc4ccccc4)c3)nc3sccn23)n1 | 104% (inactive)
25 | C(=N\Nc1ncnc2sc3c(c12)CCNC3)/c1cccc2ccccc12 | 82.4% (inactive)
26 | CNS(=O)(=O)Oc1ccc(-c2sc3cc(OS(=O)(=O)NC)ccc3c2C(=O)c2ccc(OCCN3CCCCC3)cc2)cc1 | 80.2% (inactive)
27 | CCCCC/C=C/C/C=C/CCCCCCCC1=NC(C)(C)CN1C(C)C | -92% (active)
28 | C#C[C@]1(O)CCC2C3CCc4cc(OC5CCCC5)ccc4C3CC[C@@]21C (stereo not given in full) | 34.1% (inactive)
29 | COc1cccc(-c2nc3sccn3c2-c2cccc(S(C)(=O)=O)c2)c1 | 109% (inactive)
30 | CC(=O)Nc1ccc(S(=O)(=O)c2ccnc3cc(Cl)ccc23)cc1 | 90.1% (inactive)

From PubChem BioAssay (NCI)
